The whole screen tested about 310,000 compounds, of which about 1,000 (0.32%) were called active. The rule behind the calls is not given here. Not all results are given here. Entries with a potency or affinity are not part of this list.

Broadly, the inhibition is the relative decrease from the control value, in per cent.

The assay in a line: Inhibition of PhoP regulon, Salmonella typhi GFP reporter cells, confirmation, 4 h (AID 1850).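 Note: 0% = induced wells with vehicle and 100% = uninduced wells.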 The following applies: Salmonella Typhi PhoP-promoter GFP reporter, fluorescence, at 50 µM, active compounds read high.
For `Cc1cccc(CC(=O)N2CCC(n3nccc3NC(=O)C3CC3)CC2)c1`, the inhibition was -7.5% (inactive). Then `O=C(NCc1ccccc1)c1nc(-c2cccs2)no1`, with -1.19% (inactive); and `CN(Cc1ccon1)C(=O)C1CCC(=O)N(Cc2ccc(Cl)cc2)C1` (configuration not stated), with -14.1% (inactive). Then `Cc1cc(C(=O)CC#N)c(C)n1-c1ccc(OC(F)F)cc1`, with -0.727% (inactive); and `O=C(C[n+]1ccc2ccccc2c1)c1cccc2ccccc12`, with -0.15% (inactive); and `Cc1ccc(S(=O)(=O)NNC(=O)c2sc(=S)n(C)c2C)cc1`, with -24.1% (inactive). With `Cc1ccc(N2C(=O)C3C4C=CC(CNC(=S)N5CCN(c6ccccn6)CC5)(O4)C3C2=O)cc1` (configuration not stated), the inhibition was 5.6% (inactive). Then `COc1ccc(/C=N\NC(=O)c2cccc(F)c2)cc1COc1ccccc1`, with -7.03% (inactive); and `CC1=C(C(=O)O)N2C(=O)C(NC(=O)CCCC(=O)O)C2SC1` (configuration not stated), with 10.9% (inactive).

On to `C[C@H]1[C@H](NC(=O)C(=NOC(C)(C)C(=O)O)c2csc(N)n2)C(=O)N1S(=O)(=O)O`, for which the inhibition was 1.3% (inactive).

On to `CC1=C(C(=O)O)N2C(=O)C(NC(=O)c3ccn(C)n3)C2SC1` (configuration not stated), for which the inhibition is 7.91% (inactive). With `C=CC1=C(C(=O)O)N2C(=O)C(NC(=O)Cc3ccccc3)C2SC1` (configuration not stated) the figure was -5.97% (inactive); with `O=C(O)C[C@H]1c2ccccc2S(=O)(=O)N1c1ccccc1`, -12.5% (inactive). Then `Cc1nn(Cc2noc(C(=O)NCc3ccc(F)cc3)n2)c(C)c1Br`, with 5.51% (inactive); and `O=C(CCc1nnc(Cc2cccc(C(F)(F)F)c2)o1)NC1CC1`, with 2.17% (inactive). Then `COc1ccc(N(CC(=O)Nc2ccccc2C(=O)NCCc2ccccc2)S(C)(=O)=O)cc1OC`, with -12.9% (inactive); and `CC(=O)Nc1ccc(S(=O)(=O)Oc2ccccc2N2C(=O)C3C4CCC(C4)C3C2=O)cc1` (configuration not stated), with 1.86% (inactive). Regarding `COc1ccc(N(CC(=O)NC2CC3CCC2C3)S(=O)(=O)c2ccc(C)cc2)cc1` (configuration not stated), the inhibition was -6.68% (inactive). As to `CN(C)CCCNc1ccc(-c2n[nH]c(=O)c3ccccc23)cc1[N+](=O)[O-]`, the inhibition was -4.76% (inactive). Consider `Cc1ccc2nc(C)c(Cl)c(=O)n2c1`, for which the inhibition is -9.57% (inactive).

In the case of `COc1ccc(CCNC(=O)CCCCC(=O)NCCc2ccc(OC)cc2)cc1`, the inhibition was -3.5% (inactive). In the case of `O=S(=O)(NC1CCCCCC1)c1cccc2cccnc12`, the inhibition is 5.87% (inactive). For `COc1ccc(C(=O)O/N=C(/c2ccccc2)c2ccncc2)cc1OC`, the inhibition is -4.7% (inactive). Then `COc1c(O)c(O)c2oc(-c3ccccc3)cc(=O)c2c1OC`, with 9.73% (inactive); and `O=c1cc(-c2ccc(O)cc2)oc2cc(O)cc(O)c12`, with 1.38% (inactive); and `CCOC(=O)CC1(C)OCC(C[N+]2(C)CCCCC2)O1` (configuration not stated), with 5.82% (inactive). As to `COC(=O)[C@@H]1C[C@@]2(O)[C@H](O)[C@H](O)[C@H](O)C[C@H]2N1Cc1ccc(-c2ccccc2)cc1`, the inhibition is -7.22% (inactive). Then `CC1CCN(CCNC(=O)c2ccc3c(=O)n(Cc4ccc(Cl)cc4)c(=S)[nH]c3c2)CC1`, with 4.39% (inactive).

`COC(=O)c1ccc2c(=O)n(Cc3ccc(C(=O)NCCCN4CCC(C)CC4)cc3)c(=S)[nH]c2c1`: the inhibition is 2.98% (inactive).

Consider `COc1ccc(S(=O)(=O)NN(C)c2ncc(C(F)(F)F)cc2Cl)cc1`, for which the inhibition is 2.03% (inactive). Regarding `CC(=O)NCCC(=O)NCC1(N(C)Cc2ccccc2)Cc2ccccc2C1`, the inhibition was -1.56% (inactive).

With `c1ccc(-c2cc(N3CCCCC3)nc(-c3ccccc3)n2)cc1`, the inhibition was 5.32% (inactive). On to `CO[C@@]12[C@H](COC(N)=O)C3=C(C(=O)C(C)=C(N)C3=O)N1C[C@@H]1N[C@@H]12`, for which the inhibition was 6.71% (inactive). Turning to `O=C(ONC1=NCCCCC1)c1cccc([N+](=O)[O-])c1`, the inhibition is -5.28% (inactive). With `Cc1ccnc(-n2c(C)nc3ccccc3c2=O)c1`, the inhibition was -16% (inactive). For `O=C(NC1CC2CCCC(C1)N2C(=O)Nc1ccccc1)c1ccccc1` (configuration not stated), the inhibition is -0.41% (inactive). Take `COc1cc(C)c(CN2CCC(n3nccc3NC(=O)C3CCOC3)CC2)cc1C` (configuration not stated): the inhibition was -6.02% (inactive). As for `CC(C)N1CC(C(=O)Nc2ccc(C#N)cc2)CC1=O` (configuration not stated), the inhibition is -2.49% (inactive).

Turning to `Cc1cc(Cl)ccc1OCC(=O)n1cc(C(=O)c2cc(Cl)ccc2O)cn1`, the inhibition was -8.17% (inactive). Consider `Cc1ncc(CC(=O)n2cc(C(=O)c3cc(F)ccc3O)cn2)s1`, for which the inhibition is 23.5% (inactive). In the case of `O=C(NCCc1ccccc1)c1nccc2ccccc12`, the inhibition was 3.49% (inactive).

For `COCCC(=O)N1CCC(Oc2ccc(C(=O)N3CCC[C@H]3CO)cc2)CC1`, the inhibition was -1.9% (inactive). `CCOC(=O)C1CCCN(C2CCN(Cc3nc(Cc4ccccc4)no3)CC2)C1` (configuration not stated): the inhibition is -4.46% (inactive). Take `Cc1ccc(NC(=S)NC(CO)C(O)c2ccc([N+](=O)[O-])cc2)cc1` (configuration not stated): the inhibition is 8.81% (inactive). In the case of `CS(=O)(=O)c1ccc(C(=O)NC(Cc2ccccc2)c2ccccc2)cc1` (configuration not stated), the inhibition is 2.4% (inactive). `CS(=O)(=O)c1ccc(C(=O)NCc2ccccc2F)cc1`: the inhibition is 2.01% (inactive). Regarding `O=C(O)c1cc(S(=O)(=O)NC(CO)C(O)c2ccc([N+](=O)[O-])cc2)ccc1Br` (configuration not stated), the inhibition was 5.04% (inactive). Take `Cc1ccc(-n2nc(C(=O)NN)c(C)c(C#N)c2=O)cc1Cl`: the inhibition is -0.01% (inactive). Turning to `CCOC(=O)N1CCC(NC(=O)c2ccccc2C(=O)O)CC1`, the inhibition is 2.93% (inactive). Regarding `CCN(CC)S(=O)(=O)c1ccc(C)c(NC(=O)COc2ccc3c(C)cc(=O)oc3c2)c1`, the inhibition is -6.3% (inactive). In the case of `CCCn1nnc(NC(=O)c2ccc([N+](=O)[O-])cc2Cl)n1`, the inhibition was -8.6% (inactive). Take `Fc1ccc(-c2nc3ccccn3c2NCc2ccc3c(c2)OCO3)cc1`: the inhibition is -6.33% (inactive). Take `O=C(NCCC1=CCCCC1)C(=O)NCc1ccccc1`: the inhibition was -1.97% (inactive). On to `Cc1ccc(CNC(=O)C(=O)NCCC2=CCCCC2)cc1`, for which the inhibition was -20.6% (inactive).

With `Clc1ccc(CNCCC2=CCCCC2)cc1`, the inhibition was -4.93% (inactive). Take `Cc1ccc(NC(=S)NCCC2=CCCCC2)cc1`: the inhibition was -0.73% (inactive). As for `CC(C)[C@H](NC(=O)c1ccccc1Cl)C(=O)OCc1cc([N+](=O)[O-])cc2c1OCOC2`, the inhibition is -4.37% (inactive). In the case of `O=C(O)CCC(=O)Nc1nc2nccc(-c3ccccc3)n2n1`, the inhibition is -7.87% (inactive). Then `CCOc1cc(/C=C2/C(=N)N3N=C(C)SC3=NC2=O)ccc1OS(=O)(=O)c1ccc(C)cc1`, with 18.2% (inactive); and `O=C(Nc1cc2c3c(c1)CC(=O)N3CCC2)c1ccc(Br)o1`, with 2.71% (inactive); and `CCNC(=S)NNC(=O)c1cc(-c2cccc(OCC)c2)nc2ccccc12`, with 10.8% (inactive). Regarding `O=C(CCc1ccccc1)NNC(=O)c1ccccc1Br`, the inhibition is -5.24% (inactive). In the case of `CCNc1ccc(C2(O)C(=O)c3ccccc3C2=O)cc1`, the inhibition was -8.28% (inactive).

With `O=[N+]([O-])c1ccc(Cl)c2cccnc12`, the inhibition is -13% (inactive). For the compound `Oc1ccc(F)c2cccnc12`, the inhibition is 8.36% (inactive). In the case of `O=[N+]([O-])c1ccc(O)c2cccnc12`, the inhibition is 2.39% (inactive). On to `Clc1cc2cccnc2c2ccccc12`, for which the inhibition is -17.8% (inactive). With `O=[N+]([O-])c1cccc2c(Cl)ccnc12` the figure was 5.29% (inactive); with `Oc1c(I)cc(I)c2cccnc12`, 8.57% (inactive); with `O=[N+]([O-])c1cc2cccnc2c2ncccc12`, -13.3% (inactive). As to `Cc1ccc([N+](=O)[O-])c2cccnc12`, the inhibition was -3.26% (inactive). Then `Cc1oc2cc3oc(=O)c(CC(=O)NCC(=O)N[C@@H](C(=O)O)c4ccccc4)c(C)c3cc2c1C`, with 3.13% (inactive); and `Cc1ccccc1OCC(=O)Nc1nc2ccccc2[nH]1`, with 9.79% (inactive). Turning to `COc1cccc(CN2CCNC(=O)C2CC(=O)N2CCOc3ccccc3C2)c1OC` (configuration not stated), the inhibition was -0.13% (inactive). Regarding `O=c1cc(-c2ccccc2)nc(SCCOc2ccccc2Cl)[nH]1`, the inhibition is 3.72% (inactive). In the case of `Cc1ccc(C(=O)Nc2cccnc2)cc1S(=O)(=O)N1CCCC1`, the inhibition was -5.54% (inactive).

`O=c1[nH]c(=S)[nH]c(O)c1N=Nc1ccc2c(c1)OCO2`: the inhibition was -4.29% (inactive).

For the compound `Cc1ccc(Cl)cc1N1CCN(C(=O)Cc2ccc(-n3c(=O)[nH]c4ccsc4c3=O)cc2)CC1`, the inhibition was 2.93% (inactive). In the case of `O=C1Nc2ccccc2/C1=C/c1ccccc1F`, the inhibition was -2.26% (inactive). As to `O=C(c1nc2ccccn2c1CN1CCN(c2ccccc2O)CC1)N1CCCC1`, the inhibition is -2.41% (inactive). As for `OC(C#CCN1CCCCC1)c1ccccc1` (configuration not stated), the inhibition was -17.1% (inactive). In the case of `Cc1ccc(NC(=O)CSc2ncccc2C(=O)Oc2cccc([N+](=O)[O-])c2)cc1Cl`, the inhibition is -7.7% (inactive). Then `CCOc1ccc(S(=O)(=O)NCCC(=O)NCc2cccnc2)cc1`, with 9.15% (inactive). Take `C#CCOCCOCCOCCNc1nc(N2CCN(C(=O)CCCCCCCCCCNC(=O)[C@H]([C@@H](C)CC)n3cc(CCCCCN)nn3)CC2)nc(N2CCN(C(=O)CCCCCCCCCCNC(=O)[C@H](CCCCN)n3cc(CCCC(=O)O)nn3)CC2)n1`: the inhibition is -21.1% (inactive). For the compound `C#CCOCCOCCOCCNc1nc(N2CCN(C(=O)CCCCCCCCCCNC(=O)[C@H](CCCCN)n3cc(CCO)nn3)CC2)nc(N2CCN(C(=O)CCCCCCCCCCNC(=O)[C@@H]([C@H](C)O)n3cc(C)nn3)CC2)n1`, the inhibition was -15.8% (inactive). With `C#CCOCCOCCOCCNc1nc(N2CCN(C(=O)CCCCCCCCCCNC(=O)[C@@H](CCC(=O)O)n3cc(CCCCCN)nn3)CC2)nc(N2CCN(C(=O)CCCCCCCCCCNC(=O)[C@H]([C@@H](C)CC)n3cc(CCCCCN)nn3)CC2)n1` the figure was -8.02% (inactive); with `C#CCOCCOCCOCCNc1nc(N2CCN(C(=O)CCCCCCCCCCNC(=O)[C@H]([C@@H](C)CC)n3cc(CCCCCN)nn3)CC2)nc(N2CCN(C(=O)CCCCCCCCCCNC(=O)[C@@H]([C@H](C)O)n3cc(C)nn3)CC2)n1`, 60.5% (inactive).

Values taken from PubChem BioAssay AID1850 (Southern Research Specialized Biocontainment Screening …, 2009).
